# Test results: PMC7862700, “An all-to-all approach to the identification of sequence-specific readers for epigenetic DNA modifications on cytosine”
# What was measured:
# Experiment in all cases: DAPPL (digital affinity profiling via proximity ligation, sequencing); 10 mM Tris-HCl pH 7.5, 50 mM NaCl, 1 mM DTT, 4% glycerol, room temperature, 30 min; GST-TFs on glutathione beads, 16-mer random dsDNA library, 0.1% formaldehyde crosslink after washing; high values mean tight binding
# FLI1 = biological target: T1, FLI1 (Homo sapiens, UniProt Q01543 1-452); details: protein: recombinant; tags: N-terminal GST; dsDNA, one strand shown
# T1 sequence: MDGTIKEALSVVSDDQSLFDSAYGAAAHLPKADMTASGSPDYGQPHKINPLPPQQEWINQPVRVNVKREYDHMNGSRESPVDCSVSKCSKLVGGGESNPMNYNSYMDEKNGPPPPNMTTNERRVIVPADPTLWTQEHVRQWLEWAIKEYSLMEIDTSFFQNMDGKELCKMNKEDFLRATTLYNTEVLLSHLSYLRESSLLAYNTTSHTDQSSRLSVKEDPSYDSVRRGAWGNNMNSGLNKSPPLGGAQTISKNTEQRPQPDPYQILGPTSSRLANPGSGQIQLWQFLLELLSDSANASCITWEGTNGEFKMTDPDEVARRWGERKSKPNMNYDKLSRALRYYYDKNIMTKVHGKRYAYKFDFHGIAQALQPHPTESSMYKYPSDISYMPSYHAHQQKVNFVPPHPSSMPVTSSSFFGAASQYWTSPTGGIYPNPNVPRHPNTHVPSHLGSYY
# In short: (§1)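 Binding signal is defined as a hexamer's read frequency for one factor over its frequency for the tag-only sample. To obtain reads, GST-fused human transcription factors were expressed in yeast, captured on glutathione beads, barcoded with DNA and pooled with that sample. Pools met 200 nmole of a 16-mer random double-stranded DNA library in Tris/NaCl/DTT/glycerol buffer for 30 min at room temperature before washing, 0.1% formaldehyde crosslinking, proximity ligation (BsaI/T4 ligase, 1 h, 37 °C), PCR and Illumina NextSeq500 sequencing.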
# ELK1 = biological target: T2, ELK1 (Homo sapiens, UniProt P19419 1-428); details: protein: recombinant; tags: N-terminal GST; dsDNA, one strand shown
# T2 sequence: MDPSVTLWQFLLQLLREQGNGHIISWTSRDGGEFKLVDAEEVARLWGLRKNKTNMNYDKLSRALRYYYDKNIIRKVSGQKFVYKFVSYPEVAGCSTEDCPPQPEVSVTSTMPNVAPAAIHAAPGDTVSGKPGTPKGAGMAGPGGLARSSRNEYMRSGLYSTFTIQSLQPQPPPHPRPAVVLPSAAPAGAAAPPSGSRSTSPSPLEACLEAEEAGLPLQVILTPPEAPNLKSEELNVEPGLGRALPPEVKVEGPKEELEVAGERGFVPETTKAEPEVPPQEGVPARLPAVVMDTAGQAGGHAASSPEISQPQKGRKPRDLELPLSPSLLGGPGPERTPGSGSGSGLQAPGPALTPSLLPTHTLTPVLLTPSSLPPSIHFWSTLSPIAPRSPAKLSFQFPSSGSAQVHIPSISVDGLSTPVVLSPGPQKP
# In short: as §1
# GABPA = biological target: T3, GABPA (Homo sapiens, UniProt Q06546 1-454); details: protein: recombinant; tags: N-terminal GST; dsDNA, one strand shown
# T3 sequence: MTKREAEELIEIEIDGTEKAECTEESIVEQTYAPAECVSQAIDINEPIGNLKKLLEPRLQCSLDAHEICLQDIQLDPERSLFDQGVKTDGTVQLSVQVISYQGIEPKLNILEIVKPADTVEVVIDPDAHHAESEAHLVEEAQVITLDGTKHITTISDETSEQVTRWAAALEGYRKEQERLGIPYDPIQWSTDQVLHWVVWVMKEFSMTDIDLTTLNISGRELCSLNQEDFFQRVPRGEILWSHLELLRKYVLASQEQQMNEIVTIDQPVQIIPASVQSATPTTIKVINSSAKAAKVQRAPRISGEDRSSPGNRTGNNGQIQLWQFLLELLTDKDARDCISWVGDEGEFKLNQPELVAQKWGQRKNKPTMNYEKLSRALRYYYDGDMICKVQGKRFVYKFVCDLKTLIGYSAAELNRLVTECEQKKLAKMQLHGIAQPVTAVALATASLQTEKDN
# In short: as §1
# ERG = biological target: T4, ERG (Homo sapiens, UniProt P11308 1-479); details: protein: recombinant; tags: N-terminal GST; dsDNA, one strand shown
# T4 sequence: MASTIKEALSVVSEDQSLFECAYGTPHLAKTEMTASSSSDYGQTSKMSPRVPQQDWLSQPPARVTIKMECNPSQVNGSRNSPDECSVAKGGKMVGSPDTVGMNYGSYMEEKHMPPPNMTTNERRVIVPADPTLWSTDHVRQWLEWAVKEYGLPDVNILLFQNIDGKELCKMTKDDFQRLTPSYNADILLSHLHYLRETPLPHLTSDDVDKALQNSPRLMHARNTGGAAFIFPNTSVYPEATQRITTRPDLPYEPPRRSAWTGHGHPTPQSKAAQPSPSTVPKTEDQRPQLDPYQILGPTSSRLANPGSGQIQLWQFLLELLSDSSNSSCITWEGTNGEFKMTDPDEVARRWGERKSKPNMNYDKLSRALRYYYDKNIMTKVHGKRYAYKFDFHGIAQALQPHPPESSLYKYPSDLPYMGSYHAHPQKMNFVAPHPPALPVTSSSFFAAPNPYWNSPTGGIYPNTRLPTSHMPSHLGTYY
# In short: as §1
# ELF1 = ELF1 (Homo sapiens, UniProt P32519 1-619); details: protein: recombinant; tags: N-terminal GST; dsDNA, one strand shown
# Chain of ELF1 (P32519 whole entry): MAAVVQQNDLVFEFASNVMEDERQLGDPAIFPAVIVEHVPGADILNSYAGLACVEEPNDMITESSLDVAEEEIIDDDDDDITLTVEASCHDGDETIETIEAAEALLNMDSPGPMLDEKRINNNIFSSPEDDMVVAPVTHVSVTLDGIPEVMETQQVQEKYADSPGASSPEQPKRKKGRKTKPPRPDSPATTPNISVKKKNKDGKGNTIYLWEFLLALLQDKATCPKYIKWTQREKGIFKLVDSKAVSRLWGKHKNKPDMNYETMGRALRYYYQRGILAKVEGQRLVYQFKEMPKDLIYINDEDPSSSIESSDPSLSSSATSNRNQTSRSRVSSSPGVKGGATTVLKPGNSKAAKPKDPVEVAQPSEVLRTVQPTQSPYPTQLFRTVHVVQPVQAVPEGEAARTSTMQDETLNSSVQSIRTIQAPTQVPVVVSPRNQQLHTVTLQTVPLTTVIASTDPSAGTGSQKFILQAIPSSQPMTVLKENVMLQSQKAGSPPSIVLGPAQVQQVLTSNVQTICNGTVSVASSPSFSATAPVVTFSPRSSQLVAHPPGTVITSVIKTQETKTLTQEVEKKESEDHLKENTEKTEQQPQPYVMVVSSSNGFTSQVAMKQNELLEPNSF
# In short: as §1
# EHF = biological target: T5, EHF (Homo sapiens, UniProt Q9NZC4 1-300); details: protein: recombinant; tags: N-terminal GST; dsDNA, one strand shown
# T5 sequence: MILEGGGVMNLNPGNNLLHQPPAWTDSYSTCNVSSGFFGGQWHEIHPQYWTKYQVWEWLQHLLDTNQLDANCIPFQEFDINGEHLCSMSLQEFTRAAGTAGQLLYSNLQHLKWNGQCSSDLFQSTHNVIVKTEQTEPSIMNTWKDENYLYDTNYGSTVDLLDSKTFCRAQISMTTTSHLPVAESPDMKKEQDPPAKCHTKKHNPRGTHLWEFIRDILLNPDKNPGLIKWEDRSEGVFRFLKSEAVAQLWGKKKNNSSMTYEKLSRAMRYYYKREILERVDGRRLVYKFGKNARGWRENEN
# In short: as §1
# SPI1 = SPI1 (Homo sapiens, UniProt P17947 1-270); details: protein: recombinant; tags: N-terminal GST; dsDNA, one strand shown
# In short: as §1
# SPIB = SPIB (Homo sapiens, UniProt Q01892 1-262); details: protein: recombinant; tags: N-terminal GST; dsDNA, one strand shown
# Chain of SPIB (Q01892 whole entry): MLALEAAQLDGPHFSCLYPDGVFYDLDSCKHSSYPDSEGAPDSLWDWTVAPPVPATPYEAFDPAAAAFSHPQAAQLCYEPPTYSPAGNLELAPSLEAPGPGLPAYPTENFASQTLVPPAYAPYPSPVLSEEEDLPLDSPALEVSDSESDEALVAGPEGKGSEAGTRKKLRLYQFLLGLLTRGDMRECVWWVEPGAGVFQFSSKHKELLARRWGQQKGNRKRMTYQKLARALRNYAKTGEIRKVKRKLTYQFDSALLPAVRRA
# In short: as §1
# ELK3 = biological target: T6, ELK3 (Homo sapiens, UniProt P41970 1-407); details: protein: recombinant; tags: N-terminal GST; dsDNA, one strand shown
# T6 sequence: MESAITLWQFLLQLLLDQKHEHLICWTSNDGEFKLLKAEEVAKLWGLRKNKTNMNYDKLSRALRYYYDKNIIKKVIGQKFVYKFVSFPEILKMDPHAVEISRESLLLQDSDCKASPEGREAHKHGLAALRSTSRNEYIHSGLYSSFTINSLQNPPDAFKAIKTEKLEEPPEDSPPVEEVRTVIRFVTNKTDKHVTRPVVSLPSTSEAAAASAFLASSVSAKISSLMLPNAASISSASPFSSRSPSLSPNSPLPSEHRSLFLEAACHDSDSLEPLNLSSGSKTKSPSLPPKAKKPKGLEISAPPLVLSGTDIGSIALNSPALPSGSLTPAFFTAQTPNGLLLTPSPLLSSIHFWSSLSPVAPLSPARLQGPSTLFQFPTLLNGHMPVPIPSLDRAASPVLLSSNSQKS
# In short: as §1
# FEV = biological target: T7, FEV (Homo sapiens, UniProt Q99581 1-238); details: protein: recombinant; tags: N-terminal GST; dsDNA, one strand shown
# T7 sequence: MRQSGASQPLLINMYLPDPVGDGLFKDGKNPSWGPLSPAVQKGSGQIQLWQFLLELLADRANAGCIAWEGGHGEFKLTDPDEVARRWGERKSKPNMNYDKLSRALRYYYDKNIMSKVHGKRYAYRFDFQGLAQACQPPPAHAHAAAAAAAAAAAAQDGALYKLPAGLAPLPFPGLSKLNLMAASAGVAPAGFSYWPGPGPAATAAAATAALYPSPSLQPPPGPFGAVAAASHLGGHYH
# In short: as §1
# ETV5 = ETV5 (Homo sapiens, UniProt P41161 1-510); details: protein: recombinant; tags: N-terminal GST; dsDNA, one strand shown
# Chain of ETV5 (P41161 whole entry): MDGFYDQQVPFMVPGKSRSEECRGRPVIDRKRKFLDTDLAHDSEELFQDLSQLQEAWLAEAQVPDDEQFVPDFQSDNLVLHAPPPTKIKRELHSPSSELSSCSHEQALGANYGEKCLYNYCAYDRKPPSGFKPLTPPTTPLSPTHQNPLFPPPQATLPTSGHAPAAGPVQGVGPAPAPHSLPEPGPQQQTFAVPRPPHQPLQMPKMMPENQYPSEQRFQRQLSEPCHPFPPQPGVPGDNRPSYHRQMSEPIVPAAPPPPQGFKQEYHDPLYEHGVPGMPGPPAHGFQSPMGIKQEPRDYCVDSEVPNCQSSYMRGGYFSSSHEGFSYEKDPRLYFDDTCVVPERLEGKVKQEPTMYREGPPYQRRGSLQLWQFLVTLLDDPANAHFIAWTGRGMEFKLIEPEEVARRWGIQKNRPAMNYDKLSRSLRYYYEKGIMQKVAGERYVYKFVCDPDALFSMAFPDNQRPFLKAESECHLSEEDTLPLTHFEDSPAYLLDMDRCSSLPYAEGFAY
# In short: as §1
# HSF1 = HSF1 (Homo sapiens, UniProt Q00613 1-529); details: protein: recombinant; tags: N-terminal GST; chain copies: 3; dsDNA, one strand shown
# Chain of HSF1 (Q00613 whole entry): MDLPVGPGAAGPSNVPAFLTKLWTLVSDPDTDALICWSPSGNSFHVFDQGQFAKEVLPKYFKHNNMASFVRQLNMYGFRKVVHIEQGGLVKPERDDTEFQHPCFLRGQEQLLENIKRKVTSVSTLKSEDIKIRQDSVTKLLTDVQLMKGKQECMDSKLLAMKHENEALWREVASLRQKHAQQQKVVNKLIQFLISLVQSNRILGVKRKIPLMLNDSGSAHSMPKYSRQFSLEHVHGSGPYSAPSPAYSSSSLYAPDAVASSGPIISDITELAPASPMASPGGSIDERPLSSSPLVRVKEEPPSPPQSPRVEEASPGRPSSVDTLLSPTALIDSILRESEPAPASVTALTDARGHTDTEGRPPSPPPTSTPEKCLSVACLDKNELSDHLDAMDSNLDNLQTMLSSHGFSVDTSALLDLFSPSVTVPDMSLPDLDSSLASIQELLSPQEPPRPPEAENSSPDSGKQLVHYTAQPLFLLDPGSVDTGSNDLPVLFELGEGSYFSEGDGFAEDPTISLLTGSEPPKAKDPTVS
# In short: as §1
# SPIC = biological target: T8, SPIC (Homo sapiens, UniProt Q8N5J4 1-248); details: protein: recombinant; tags: N-terminal GST; dsDNA, one strand shown
# T8 sequence: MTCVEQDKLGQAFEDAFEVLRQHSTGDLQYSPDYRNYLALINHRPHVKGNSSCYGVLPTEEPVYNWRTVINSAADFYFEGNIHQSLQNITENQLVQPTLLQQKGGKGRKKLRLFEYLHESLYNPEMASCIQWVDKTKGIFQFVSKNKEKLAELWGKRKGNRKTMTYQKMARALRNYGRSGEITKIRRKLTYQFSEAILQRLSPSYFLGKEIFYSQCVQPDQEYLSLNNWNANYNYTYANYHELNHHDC
# In short: as §1
# ELF4 = ELF4 (Homo sapiens, UniProt Q99607 1-663); details: protein: recombinant; tags: N-terminal GST; dsDNA, one strand shown
# Chain of ELF4 (Q99607 whole entry): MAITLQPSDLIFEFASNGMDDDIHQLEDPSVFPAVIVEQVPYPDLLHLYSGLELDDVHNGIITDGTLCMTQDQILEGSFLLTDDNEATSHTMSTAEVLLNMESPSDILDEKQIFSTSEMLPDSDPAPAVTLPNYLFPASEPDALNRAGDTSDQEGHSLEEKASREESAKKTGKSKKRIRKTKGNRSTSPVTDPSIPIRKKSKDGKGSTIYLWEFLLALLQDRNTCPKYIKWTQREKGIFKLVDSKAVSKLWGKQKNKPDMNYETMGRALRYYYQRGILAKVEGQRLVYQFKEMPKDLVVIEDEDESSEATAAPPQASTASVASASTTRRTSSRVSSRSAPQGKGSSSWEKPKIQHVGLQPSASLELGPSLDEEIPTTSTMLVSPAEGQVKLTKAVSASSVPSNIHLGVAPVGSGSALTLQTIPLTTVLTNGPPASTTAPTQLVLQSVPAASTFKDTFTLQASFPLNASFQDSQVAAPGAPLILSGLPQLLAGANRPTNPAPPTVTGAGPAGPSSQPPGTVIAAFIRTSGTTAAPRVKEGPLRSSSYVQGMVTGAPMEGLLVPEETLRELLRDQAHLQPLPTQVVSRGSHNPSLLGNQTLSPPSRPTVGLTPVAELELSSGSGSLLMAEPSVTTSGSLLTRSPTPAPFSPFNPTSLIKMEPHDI
# In short: as §1
# ELK4 = biological target: T9, ELK4 (Homo sapiens, UniProt P28324-2 1-405); details: protein: recombinant; tags: N-terminal GST; dsDNA, one strand shown
# T9 sequence: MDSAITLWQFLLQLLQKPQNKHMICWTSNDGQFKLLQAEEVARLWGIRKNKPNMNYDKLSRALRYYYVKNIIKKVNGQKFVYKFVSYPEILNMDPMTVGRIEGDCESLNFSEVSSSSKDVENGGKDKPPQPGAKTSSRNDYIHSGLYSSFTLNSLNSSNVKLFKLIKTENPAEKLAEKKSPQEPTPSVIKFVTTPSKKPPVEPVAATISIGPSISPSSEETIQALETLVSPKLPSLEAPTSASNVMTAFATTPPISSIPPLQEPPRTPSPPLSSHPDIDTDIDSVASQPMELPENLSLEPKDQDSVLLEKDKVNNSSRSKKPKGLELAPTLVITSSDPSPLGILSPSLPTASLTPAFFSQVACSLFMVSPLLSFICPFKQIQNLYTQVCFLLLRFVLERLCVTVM
# In short: as §1
# ETV2 = biological target: T10, ETV2 (Homo sapiens, UniProt O00321 1-342); details: protein: recombinant; tags: N-terminal GST; dsDNA, one strand shown
# T10 sequence: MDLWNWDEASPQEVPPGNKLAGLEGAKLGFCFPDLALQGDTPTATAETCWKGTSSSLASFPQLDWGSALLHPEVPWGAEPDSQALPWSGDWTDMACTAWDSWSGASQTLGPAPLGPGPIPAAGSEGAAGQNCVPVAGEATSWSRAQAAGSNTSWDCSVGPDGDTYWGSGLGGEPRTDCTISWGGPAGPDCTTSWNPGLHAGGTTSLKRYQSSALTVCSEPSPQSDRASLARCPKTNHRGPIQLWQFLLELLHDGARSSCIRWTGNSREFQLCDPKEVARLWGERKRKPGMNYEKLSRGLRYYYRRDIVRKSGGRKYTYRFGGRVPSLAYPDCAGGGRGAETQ
# In short: as §1
# ELF3 = biological target: T11, ELF3 (Homo sapiens, UniProt P78545 1-371); details: protein: recombinant; tags: N-terminal GST; dsDNA, one strand shown
# T11 sequence: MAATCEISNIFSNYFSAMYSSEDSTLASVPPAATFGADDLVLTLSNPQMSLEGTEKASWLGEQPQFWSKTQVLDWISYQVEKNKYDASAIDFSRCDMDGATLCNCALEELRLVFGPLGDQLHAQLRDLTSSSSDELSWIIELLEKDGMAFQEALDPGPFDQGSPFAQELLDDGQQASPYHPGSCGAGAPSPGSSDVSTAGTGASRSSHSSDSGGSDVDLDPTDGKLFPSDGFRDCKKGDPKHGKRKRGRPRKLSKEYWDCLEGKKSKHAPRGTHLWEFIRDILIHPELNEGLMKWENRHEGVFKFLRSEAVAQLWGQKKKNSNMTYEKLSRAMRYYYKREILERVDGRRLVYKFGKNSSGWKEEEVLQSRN
# In short: as §1
# CRX = CRX (Homo sapiens, UniProt O43186 1-299); details: protein: recombinant; tags: N-terminal GST; dsDNA, one strand shown
# Chain of CRX (O43186 whole entry): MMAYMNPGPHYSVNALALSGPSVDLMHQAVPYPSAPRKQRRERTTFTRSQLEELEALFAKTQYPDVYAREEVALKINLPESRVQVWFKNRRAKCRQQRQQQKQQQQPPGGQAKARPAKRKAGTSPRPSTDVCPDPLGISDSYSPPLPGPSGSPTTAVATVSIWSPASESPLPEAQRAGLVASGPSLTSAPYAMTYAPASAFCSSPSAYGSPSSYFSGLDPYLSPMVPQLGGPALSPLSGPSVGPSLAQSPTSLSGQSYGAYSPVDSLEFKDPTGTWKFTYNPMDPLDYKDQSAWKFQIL
# In short: as §1
# ETV1 = ETV1 (Homo sapiens, UniProt P50549 1-477); details: protein: recombinant; tags: N-terminal GST; dsDNA, one strand shown
# Chain of ETV1 (P50549 whole entry): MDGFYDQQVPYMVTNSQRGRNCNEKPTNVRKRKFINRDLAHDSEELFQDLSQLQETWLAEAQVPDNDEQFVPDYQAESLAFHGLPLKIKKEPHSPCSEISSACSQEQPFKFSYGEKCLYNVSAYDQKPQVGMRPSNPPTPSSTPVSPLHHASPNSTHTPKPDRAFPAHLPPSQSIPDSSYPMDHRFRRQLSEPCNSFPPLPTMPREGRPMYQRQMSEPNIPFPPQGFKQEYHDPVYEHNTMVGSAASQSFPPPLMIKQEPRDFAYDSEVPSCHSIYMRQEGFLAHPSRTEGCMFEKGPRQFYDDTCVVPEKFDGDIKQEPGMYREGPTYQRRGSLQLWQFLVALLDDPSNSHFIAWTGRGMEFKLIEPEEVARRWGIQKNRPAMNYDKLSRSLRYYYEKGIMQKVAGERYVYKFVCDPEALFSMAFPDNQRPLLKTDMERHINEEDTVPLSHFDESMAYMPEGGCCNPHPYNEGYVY
# In short: as §1
sequence,measurement,setting,value
ATTGGT,binding signal,FLI1,"1.31 fold enrichment (6-mer frequency, TF over GST control)"
same,binding signal,ELK1,"1.34 fold enrichment (6-mer frequency, TF over GST control)"
same,binding signal,GABPA,"1.14 fold enrichment (6-mer frequency, TF over GST control)"
same,binding signal,ERG,"1.19 fold enrichment (6-mer frequency, TF over GST control)"
same,binding signal,ELF1,"1.22 fold enrichment (6-mer frequency, TF over GST control)"
same,binding signal,EHF,"1.28 fold enrichment (6-mer frequency, TF over GST control)"
same,binding signal,SPI1,"1.25 fold enrichment (6-mer frequency, TF over GST control)"
same,binding signal,SPIB,"1.33 fold enrichment (6-mer frequency, TF over GST control)"
same,binding signal,ELK3,"1.33 fold enrichment (6-mer frequency, TF over GST control)"
same,binding signal,FEV,"1.21 fold enrichment (6-mer frequency, TF over GST control)"
same,binding signal,ETV5,"1.29 fold enrichment (6-mer frequency, TF over GST control)"
same,binding signal,HSF1,"1.12 fold enrichment (6-mer frequency, TF over GST control)"
same,binding signal,SPIC,"1.24 fold enrichment (6-mer frequency, TF over GST control)"
same,binding signal,ELF4,"1.27 fold enrichment (6-mer frequency, TF over GST control)"
same,binding signal,ELK4,"1.19 fold enrichment (6-mer frequency, TF over GST control)"
same,binding signal,ETV2,"1.01 fold enrichment (6-mer frequency, TF over GST control)"
same,binding signal,ELF3,"1.14 fold enrichment (6-mer frequency, TF over GST control)"
same,binding signal,CRX,"1.2 fold enrichment (6-mer frequency, TF over GST control)"
same,binding signal,ETV1,"1.29 fold enrichment (6-mer frequency, TF over GST control)"
